Screens as filed in PubChem.
BAZ2B inh = BAZ2B (human) inhibition. Potency, µM (titrated, usually from 114 µM), actives largely listed as inhibitors. Q9UIF8. actives 4.4% (n = 360,000). AlphaScreen BAZ2B-H3K14Ac peptide displacement. AID 504333; also: nearly all actives have a fitted effect of over 60% in size
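BAZ2B 50 nM plus b-H3(5-23)K14Ac 50 nM, PBS pH 7.4/0.01% Tween-20, 30 min RT; compound added (max 110 uM), 30 min RT; streptavidin donor/Ni-chelate acceptor beads 10 ug/mL final, 20 min dark; AlphaScreen read.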
CtBP-E1A inh = CtBP/E1A binding inhibition; AlphaScreen GST-E1A/His-CtBP binding, 1536-well; hits give low values; activity change, % (concentration not given with the values); actives 0.49% (n = 340,000); AID 651724; in the data active = activity change below about -65%; inconclusive = mostly about -30% to -63%
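GST-E1A and His-tagged CtBP (125 nM each as 5X stock) were preincubated with pin-transferred compound for 2 h at 37 °C in the dark, then glutathione donor and nickel acceptor beads were added for 1 h before AlphaScreen reading.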
JMJD2A Tudor inh = JMJD2A Tudor domain (human) inhibition; Potency, µM (doses to about 114 µM), actives largely listed as inhibitors; AID 504339; actives 4.4% (n = 390,000); AlphaScreen JMJD2A-Tudor / H3K4me3 peptide binding; also: nearly all actives have a fitted effect of over 50% in size
HP1b binding inh = blocks HP1-beta chromodomain binding to methylated histone tails. Potency, µM (series often up to 114 µM), actives largely listed as inhibitors. AID 540317. AlphaScreen HP1-beta / biotin-H3K9me3 peptide binding. actives 0.56% (n = 390,000); also: nearly all actives have a fitted effect of over 70% in size
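HP1-beta protein (50 nM final) preincubated 30 min at room temperature with biotinylated H3(1-18)K9me3 peptide (50 nM) in PBS pH 7.4, 0.01% Tween-20, then compound added for 30 min. AlphaScreen streptavidin donor/nickel chelate acceptor beads (10 ug/mL final), 30 min dark, luminescence read.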
Six1-Eya2 inh = inhibitors of human Six1/Eya2 interaction; activity change, % (no concentration beside the values); AlphaScreen GST-Six1/His-Eya2 binding, biochemical; hits give low values; AID 651725; Q15475+O00167; actives 0.56% (n = 360,000); in the data active = activity change below about -65%; inconclusive = mostly about -30% to -63%
Target sequence (O00167 whole entry, looked up): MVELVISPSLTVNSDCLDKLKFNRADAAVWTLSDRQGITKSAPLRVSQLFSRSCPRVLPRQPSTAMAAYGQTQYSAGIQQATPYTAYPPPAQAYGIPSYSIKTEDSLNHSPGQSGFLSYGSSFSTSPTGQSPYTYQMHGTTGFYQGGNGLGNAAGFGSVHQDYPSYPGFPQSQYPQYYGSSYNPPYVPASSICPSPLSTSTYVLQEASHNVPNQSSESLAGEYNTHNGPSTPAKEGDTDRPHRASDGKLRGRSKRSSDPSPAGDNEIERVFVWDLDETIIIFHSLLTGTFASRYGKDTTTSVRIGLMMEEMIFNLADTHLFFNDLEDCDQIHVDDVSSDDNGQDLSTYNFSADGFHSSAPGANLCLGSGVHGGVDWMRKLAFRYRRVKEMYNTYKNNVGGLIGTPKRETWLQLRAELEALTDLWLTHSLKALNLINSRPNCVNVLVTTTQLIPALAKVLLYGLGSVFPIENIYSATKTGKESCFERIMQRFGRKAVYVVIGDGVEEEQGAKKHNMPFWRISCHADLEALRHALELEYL
Target sequence (Q15475 whole entry, looked up): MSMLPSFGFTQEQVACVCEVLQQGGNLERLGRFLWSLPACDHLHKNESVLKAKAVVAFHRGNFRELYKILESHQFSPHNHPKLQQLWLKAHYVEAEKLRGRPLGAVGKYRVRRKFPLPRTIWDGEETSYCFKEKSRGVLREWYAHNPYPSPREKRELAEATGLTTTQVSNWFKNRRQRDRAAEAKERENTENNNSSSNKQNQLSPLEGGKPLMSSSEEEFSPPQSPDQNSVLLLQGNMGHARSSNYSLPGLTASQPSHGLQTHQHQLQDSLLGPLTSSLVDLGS
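GST-Six1 + His-Eya2 (5X stock: 250/500 nM); Tris pH 8.0, 300 mM NaCl, 0.05% BSA, 0.02% Tween 20; GSH donor/Ni acceptor beads; 1 h 37 °C dark; AlphaScreen readout.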
G9a block = G9a (human) methyltransferase inhibition; Q96KQ7; AID 504332; actives 8.8% (n = 350,000); G9a H3K9 monomethylation, AlphaScreen, 2 h; Potency, µM (doses to about 102 µM), usual class: inhibitors; also: nearly all actives have a fitted effect of over 75% in size
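Quantitative HTS format: methyltransferase activity on a biotin-tagged H3K9 peptide is measured by AlphaScreen, using a rabbit anti-monomethyl-H3K9 antibody with streptavidin donor and anti-IgG acceptor beads. Final levels are 20 nM enzyme, 500 nM peptide, 20 uM SAM; 2 h RT.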
Hits are given with their value; n = inactive; u = inconclusive; x = no result shown; ! = a repeat was not active; [ ] = dose if it differs, or a comment. This is a sample that favours compounds with a hit; in the whole collection about 10% have one here. Unless noted, calls follow the shape of the dose curve; as a rule, active = well fitted inhibition curve with a large enough effect; inconclusive = small, poorly fitted or top-dose-only effect; inactive = no such curve, though single readings can be large or run the other way.

SMILES	BAZ2B inh	CtBP-E1A inh	JMJD2A Tudor inh	HP1b binding inh	Six1-Eya2 inh	G9a block
O=C(Cn1c(=O)n(Cc2nc(-c3ccccc3)no2)c(=O)c2ccccc21)Nc1cccc(Cl)c1	n	x	n	n	x	n
O=C(CN1C(=O)C2CC=CCC2C1=O)N1CCN(S(=O)(=O)c2ccccc2)CC1 (stereo not given)	x	n	n	n	n	x
CCN(CC)C(=O)Cn1cnc2ccccc2c1=O	n	n	n	n	n	20µM
O=C(c1cc(-c2ccccc2Cl)nc2ccccc12)N1CCN(c2ccccc2O)CC1	n	n	n	n	n	56µM
O=C(Nc1ccc(N2CCCC2=O)cc1)c1cccc(F)c1	n	n	n	n	n	n[12.7 µM]
CCCOc1ccc(Oc2nc(NC)nc(N3CCOCC3)n2)nn1	n	x	n	n	x	n
Cc1cc(Br)ccc1OCCCCN1CCCCC1	50µM	n	1.6µM	u	n	u
COc1cc(/C=N/Nc2cc(C)nc(NS(=O)(=O)c3ccc(C)cc3)n2)ccc1O	n	n	n	n	u	n
CCc1ccccc1NC(=O)CSc1ncc(S(=O)(=O)c2ccc(C(C)C)cc2)c(N)n1	n	x	20µM	n	x	n
O=C(COC(=O)c1ccc(Br)o1)NCc1ccco1	x	n	79.4µM	n	n	x
CC(=O)c1c(C)[nH]c(C(=O)NNC(=O)COc2cc(C)cc(C)c2)c1C	n	n	n	n	n	50µM
CC(C)(C)C(=O)NC1CC(=O)N(c2ccc3c(c2)OCCO3)C1 (stereo not given)	n	x	n	n	x	n
COC(=O)c1sccc1S(=O)(=O)N1CCN(c2ccccc2)CC1	n	x	n	n	x	n
Cn1nnnc1SCCNCc1cc(Br)ccc1OCc1ccccc1Cl	n	x	n	n	x	n
CC1=NOC(=O)/C1=C/c1ccc2c(c1)OCO2	u	x	n	n	n	56.2µM
CN1CCc2c(C#N)c(N3CCCCC3)nc(NCc3ccccc3)c2C1	u	n	u	n	n	40µM
COc1ccccc1C1(CC(=O)Nc2nccs2)CCOC(C(C)C)C1 (stereo not given)	n	n	n	n	n	n
Cc1ccc2oc3c(c(=O)c2c1)C(c1cccc(O)c1)N(CCCN1CCOCC1)C3=O (stereo not given)	n	x	n	n	x	n
CCN(CC)S(=O)(=O)c1cccc(C(=O)NCCCn2ccnc2)c1	n	n	n	n	n	56.2µM
COC(=O)c1ccc2c(=O)n(CCc3ccc(S(N)(=O)=O)cc3)c(SCC(=O)C(C)(C)C)nc2c1	n	x	n	n	x	n
O=C(CSc1cccc2cccnc12)Nc1cc(C(=O)O)cc(C(=O)O)c1	n	-83.3	n	n	u	x
CCOc1ccccc1NC(=O)C(Cc1ccccc1)NS(=O)(=O)c1ccc2c(c1)oc(=O)n2C (stereo not given)	n	x	n	n	x	n
Cc1ccc(C)c(CN2CCCN(CC(=O)Nc3ccc(C)c(C)c3)S2(=O)=O)c1	n	x	n	n	x	n
COc1ccc(C(=O)NCc2nnc(SCC(=O)N3CCCCC3)o2)cc1OC	n	n	n	n	n	79µM
Clc1ccc(-c2csc(NNC3=NCCCCC3)n2)cc1	n	n	u	n	n	n[2.33 µM]
SMILES	BAZ2B inh	CtBP-E1A inh	JMJD2A Tudor inh	HP1b binding inh	Six1-Eya2 inh	G9a block
C=CCn1cccc(C(=O)Nc2ccc(N(C)C)cc2)c1=O	n	n	u	n	n	12.6µM
C=C(C)CNC(=S)Nc1sc2c(c1C(=O)OCC)CC(C)(C)OC2	n	n	u	n	n	14.1µM
CN1CCN(c2ncc3nc(-c4cn(C)c5ccccc45)c(=O)n(-c4ccccc4)c3n2)CC1	x	x	x	x	x	n[0.501 µM]
O=C(CSc1nnc(-c2cnccn2)n1Cc1ccco1)c1ccc(Cl)cc1	n	n	n	n	n	u
O=S(=O)(Nc1cc(S(=O)(=O)N2CCOCC2)ccc1O)c1ccc2c(c1)OCCCO2	56µM	n	n	u	n	1.3µM
O=C1/C(=C/c2ccc([N+](=O)[O-])cc2)C=C(c2ccccc2)N1c1ccc(O)cc1	10µM	n	u	u	n	u
COc1ccc(C2=Nn3c(nnc3-c3ccccc3C)SC2)cc1	x	x	n	x	x	x
O=C(CCS(=O)(=O)c1ccccc1)N(CCCN1CCOCC1)c1nc2c(F)cccc2s1	u	n	n	n	n	14.1µM
CNc1nc(NCc2ccc(N(C)C)cc2)c2sccc2n1	x	u	x	x	-67	x
COc1ccc(CNC(=O)COc2cc(O)c3c(c2)OC(C)(C)CC3=O)c(OC)c1	n	n	89µM	n	n	x
Cn1cnc2nc[nH]c2c1=S	x	n	3.5µM	n	n	x
O=C(O)CSc1c2c(nc3cc(C(=O)Nc4ccc(F)c(Cl)c4)ccc13)CCCC2	50.1µM	x	n	n	n	x
CCc1ccc(Nc2n[n+](-c3ccccc3)c(-c3ccc(SC)cc3)s2)cc1	u	n	u	n	n	45µM
